In the supplement of paper PMC11732987, “Enantioselective OTUD7B fragment discovery through chemoproteomics screening and high-throughput optimisation” (Communications Chemistry, 2025):

Columns and labels:
Assay in all cases: log2 ratio of Biotin-Ahx-Ub-VS probe labelling (fragment/DMSO); higher = less target engagement (more negative = stronger competition), active = hit call of the paper (q ≤ 0.05, log2 ratio ≤ -1)
Conditions in all cases: compound concentration: 200 uM; treatment time: 3 h
USP19 = target: T1, USP19 (UniProt O94966)
T1 sequence (whole entry): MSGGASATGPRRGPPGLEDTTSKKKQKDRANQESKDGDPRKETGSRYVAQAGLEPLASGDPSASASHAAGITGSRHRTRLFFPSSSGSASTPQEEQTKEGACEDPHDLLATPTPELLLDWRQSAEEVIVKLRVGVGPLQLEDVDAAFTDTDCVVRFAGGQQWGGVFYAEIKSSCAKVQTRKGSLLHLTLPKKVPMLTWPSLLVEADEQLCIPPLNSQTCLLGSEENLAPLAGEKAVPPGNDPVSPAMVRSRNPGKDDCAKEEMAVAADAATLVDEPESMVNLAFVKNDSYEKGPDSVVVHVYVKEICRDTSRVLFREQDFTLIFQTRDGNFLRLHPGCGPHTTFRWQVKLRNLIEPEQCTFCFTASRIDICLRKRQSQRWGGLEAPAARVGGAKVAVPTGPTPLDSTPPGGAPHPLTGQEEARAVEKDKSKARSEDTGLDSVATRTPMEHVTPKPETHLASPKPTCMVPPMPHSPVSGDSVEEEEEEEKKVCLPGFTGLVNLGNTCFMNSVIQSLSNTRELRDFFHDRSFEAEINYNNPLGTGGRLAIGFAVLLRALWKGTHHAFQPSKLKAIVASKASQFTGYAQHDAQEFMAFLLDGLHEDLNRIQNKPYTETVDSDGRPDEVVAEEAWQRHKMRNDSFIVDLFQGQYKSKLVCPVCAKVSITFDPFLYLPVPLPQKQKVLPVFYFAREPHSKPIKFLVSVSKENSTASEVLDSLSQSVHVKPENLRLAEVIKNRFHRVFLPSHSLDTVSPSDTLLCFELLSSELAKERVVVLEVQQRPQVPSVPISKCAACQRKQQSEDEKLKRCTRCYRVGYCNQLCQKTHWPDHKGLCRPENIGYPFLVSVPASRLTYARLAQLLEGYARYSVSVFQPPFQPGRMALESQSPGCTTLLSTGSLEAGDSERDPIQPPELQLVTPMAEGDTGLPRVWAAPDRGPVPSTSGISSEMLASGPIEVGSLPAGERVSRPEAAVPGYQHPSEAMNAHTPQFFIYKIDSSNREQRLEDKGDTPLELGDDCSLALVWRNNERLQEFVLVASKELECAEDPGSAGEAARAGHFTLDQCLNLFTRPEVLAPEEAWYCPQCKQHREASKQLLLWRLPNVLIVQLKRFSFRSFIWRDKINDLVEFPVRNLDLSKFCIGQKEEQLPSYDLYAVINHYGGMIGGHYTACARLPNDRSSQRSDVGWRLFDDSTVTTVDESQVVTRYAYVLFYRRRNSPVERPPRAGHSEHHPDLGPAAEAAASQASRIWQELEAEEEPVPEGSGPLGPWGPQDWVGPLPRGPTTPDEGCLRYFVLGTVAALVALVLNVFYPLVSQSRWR
Outline: (§1)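 Each value is an average log2 ratio of fragment to vehicle, tested by unpaired t-test. The underlying Spectronaut label-free quantities were global-median-normalised, and only proteins with ≥2 unique peptides were included. Triplicate HEK293T lysate samples (495 µg) were exposed to fragment at 200 µM or vehicle for 3 h, then to Biotin-Ahx-Ub-VS at 0.5 µM final for 1 h, before NeutrAvidin enrichment of labelled DUBs, LysC and trypsin digestion, and diaPASEF LC-MS/MS.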

USP24 = USP24 (UniProt Q9UPU5)
Outline: as §1

USP25 = target: T2, USP25 (UniProt Q9UHP3)
T2 sequence (whole entry): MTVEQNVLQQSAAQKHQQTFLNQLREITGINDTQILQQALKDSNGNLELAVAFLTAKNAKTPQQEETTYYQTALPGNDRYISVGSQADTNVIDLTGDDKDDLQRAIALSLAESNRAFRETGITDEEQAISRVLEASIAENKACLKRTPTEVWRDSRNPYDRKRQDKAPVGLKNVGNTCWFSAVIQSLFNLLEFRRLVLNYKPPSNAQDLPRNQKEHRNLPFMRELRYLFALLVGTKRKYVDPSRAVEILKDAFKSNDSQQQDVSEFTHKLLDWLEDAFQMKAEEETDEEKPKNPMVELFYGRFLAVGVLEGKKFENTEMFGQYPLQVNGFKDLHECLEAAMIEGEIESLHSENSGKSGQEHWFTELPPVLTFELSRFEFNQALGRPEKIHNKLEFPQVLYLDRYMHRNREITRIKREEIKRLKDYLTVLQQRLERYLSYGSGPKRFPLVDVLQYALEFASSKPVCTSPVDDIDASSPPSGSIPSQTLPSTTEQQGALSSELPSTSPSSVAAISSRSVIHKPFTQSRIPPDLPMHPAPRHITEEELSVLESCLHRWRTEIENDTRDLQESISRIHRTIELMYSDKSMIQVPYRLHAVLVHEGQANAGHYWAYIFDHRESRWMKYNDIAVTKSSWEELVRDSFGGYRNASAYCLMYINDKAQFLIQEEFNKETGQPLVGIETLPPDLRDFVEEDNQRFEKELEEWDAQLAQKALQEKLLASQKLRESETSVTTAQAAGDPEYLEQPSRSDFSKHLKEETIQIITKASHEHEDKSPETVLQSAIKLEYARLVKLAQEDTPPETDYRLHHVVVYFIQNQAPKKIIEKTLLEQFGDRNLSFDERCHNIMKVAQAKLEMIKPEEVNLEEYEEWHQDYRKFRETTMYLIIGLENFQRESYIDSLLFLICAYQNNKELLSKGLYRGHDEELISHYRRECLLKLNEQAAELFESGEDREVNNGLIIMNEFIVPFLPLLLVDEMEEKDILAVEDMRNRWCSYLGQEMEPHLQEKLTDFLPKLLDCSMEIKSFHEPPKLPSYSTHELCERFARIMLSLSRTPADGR
Outline: as §1

USP28 = target: T3, USP28 (UniProt Q96RU2)
T3 sequence (whole entry): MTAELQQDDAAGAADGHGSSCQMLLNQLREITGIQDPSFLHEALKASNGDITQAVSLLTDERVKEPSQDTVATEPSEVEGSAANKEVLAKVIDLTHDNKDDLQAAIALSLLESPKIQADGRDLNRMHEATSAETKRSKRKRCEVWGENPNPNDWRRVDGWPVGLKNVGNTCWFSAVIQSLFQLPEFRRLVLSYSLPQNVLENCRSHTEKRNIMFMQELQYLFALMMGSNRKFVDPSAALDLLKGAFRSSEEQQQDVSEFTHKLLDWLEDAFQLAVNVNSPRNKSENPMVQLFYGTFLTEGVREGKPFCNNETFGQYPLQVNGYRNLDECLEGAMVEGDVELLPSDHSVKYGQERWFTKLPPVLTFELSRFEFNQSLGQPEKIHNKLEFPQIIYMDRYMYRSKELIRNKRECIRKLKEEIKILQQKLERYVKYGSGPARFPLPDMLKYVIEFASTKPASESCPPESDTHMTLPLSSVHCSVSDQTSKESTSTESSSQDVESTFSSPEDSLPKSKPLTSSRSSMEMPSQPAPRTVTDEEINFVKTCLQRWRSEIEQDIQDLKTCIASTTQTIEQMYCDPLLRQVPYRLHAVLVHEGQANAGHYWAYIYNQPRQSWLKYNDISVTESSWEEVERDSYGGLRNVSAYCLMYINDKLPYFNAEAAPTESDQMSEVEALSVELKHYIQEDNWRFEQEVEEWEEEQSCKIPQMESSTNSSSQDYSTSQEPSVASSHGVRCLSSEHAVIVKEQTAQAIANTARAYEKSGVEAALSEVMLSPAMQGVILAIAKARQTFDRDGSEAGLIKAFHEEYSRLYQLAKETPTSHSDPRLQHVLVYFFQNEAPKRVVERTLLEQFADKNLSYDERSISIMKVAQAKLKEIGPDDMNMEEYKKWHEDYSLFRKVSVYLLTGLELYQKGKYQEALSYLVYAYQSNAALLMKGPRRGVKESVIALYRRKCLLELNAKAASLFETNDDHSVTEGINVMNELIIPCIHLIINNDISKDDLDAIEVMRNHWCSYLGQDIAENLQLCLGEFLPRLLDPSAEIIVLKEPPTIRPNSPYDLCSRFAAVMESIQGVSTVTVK
Outline: as §1

Measured: log2 ratio of Biotin-Ahx-Ub-VS probe labelling

USP24, sequence (Q9UPU5 whole entry): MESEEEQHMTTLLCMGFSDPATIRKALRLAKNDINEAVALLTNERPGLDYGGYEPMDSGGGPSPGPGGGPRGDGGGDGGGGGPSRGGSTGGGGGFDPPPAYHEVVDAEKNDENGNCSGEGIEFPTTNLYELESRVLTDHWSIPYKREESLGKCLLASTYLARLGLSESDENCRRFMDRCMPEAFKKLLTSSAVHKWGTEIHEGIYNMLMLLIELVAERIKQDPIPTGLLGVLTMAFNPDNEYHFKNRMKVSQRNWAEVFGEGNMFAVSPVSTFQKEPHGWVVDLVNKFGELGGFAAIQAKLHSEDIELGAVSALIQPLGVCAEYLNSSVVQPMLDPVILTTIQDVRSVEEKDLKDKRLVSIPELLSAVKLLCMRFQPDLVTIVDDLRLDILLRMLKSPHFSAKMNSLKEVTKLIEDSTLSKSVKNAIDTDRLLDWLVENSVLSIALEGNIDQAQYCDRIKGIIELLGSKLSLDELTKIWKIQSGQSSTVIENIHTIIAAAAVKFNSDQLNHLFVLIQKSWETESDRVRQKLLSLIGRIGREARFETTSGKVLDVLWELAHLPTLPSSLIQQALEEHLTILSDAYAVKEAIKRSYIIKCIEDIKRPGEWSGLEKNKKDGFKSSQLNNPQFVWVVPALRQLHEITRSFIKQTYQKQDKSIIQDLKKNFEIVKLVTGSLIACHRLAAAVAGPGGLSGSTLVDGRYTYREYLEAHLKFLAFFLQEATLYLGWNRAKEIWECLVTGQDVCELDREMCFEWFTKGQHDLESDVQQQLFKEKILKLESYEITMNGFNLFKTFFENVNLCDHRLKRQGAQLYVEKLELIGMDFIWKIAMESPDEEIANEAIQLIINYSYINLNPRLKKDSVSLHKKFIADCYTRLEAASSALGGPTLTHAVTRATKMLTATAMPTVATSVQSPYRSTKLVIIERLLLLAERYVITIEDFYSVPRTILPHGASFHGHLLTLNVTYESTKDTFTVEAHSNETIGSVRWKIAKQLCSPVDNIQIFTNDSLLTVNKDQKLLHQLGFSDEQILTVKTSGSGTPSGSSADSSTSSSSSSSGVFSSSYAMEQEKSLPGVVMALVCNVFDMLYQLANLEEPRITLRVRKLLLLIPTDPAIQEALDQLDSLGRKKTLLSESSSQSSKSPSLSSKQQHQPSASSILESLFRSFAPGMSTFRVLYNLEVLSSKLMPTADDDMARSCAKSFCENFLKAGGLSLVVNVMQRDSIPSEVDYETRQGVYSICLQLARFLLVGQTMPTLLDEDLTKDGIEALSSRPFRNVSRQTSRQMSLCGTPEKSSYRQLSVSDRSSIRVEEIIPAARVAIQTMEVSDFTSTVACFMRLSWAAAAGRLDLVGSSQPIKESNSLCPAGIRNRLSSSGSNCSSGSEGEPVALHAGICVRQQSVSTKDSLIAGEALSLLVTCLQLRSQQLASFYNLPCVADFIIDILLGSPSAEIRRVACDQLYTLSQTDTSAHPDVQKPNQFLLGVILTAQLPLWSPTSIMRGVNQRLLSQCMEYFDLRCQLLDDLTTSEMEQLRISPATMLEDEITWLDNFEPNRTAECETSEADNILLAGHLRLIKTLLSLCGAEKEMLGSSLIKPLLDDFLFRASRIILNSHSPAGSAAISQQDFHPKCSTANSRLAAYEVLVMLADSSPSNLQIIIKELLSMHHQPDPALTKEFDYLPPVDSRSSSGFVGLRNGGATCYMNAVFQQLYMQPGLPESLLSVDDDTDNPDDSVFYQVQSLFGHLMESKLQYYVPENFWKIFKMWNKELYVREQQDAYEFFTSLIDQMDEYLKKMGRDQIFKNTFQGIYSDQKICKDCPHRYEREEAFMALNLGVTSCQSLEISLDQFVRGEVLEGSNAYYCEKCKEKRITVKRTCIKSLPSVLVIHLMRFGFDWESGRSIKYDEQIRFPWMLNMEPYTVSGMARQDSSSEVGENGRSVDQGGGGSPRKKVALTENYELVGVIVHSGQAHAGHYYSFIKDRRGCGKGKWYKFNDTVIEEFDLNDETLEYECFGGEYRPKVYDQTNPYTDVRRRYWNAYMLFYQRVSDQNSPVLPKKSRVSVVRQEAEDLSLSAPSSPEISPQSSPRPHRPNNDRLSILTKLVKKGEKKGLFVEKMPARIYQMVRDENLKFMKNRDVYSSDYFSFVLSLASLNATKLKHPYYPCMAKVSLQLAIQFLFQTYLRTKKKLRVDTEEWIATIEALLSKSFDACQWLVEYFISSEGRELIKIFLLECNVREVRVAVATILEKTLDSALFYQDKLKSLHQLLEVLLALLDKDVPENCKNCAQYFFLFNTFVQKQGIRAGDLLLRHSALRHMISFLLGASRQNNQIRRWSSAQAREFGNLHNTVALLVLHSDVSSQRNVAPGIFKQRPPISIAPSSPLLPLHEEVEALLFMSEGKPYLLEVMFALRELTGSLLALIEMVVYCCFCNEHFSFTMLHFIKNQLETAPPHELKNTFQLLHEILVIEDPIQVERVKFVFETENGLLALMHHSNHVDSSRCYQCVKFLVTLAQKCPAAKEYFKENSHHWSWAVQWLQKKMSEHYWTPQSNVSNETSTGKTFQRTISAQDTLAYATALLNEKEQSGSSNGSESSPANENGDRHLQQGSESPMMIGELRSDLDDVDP

O=C(CCl)N1CCC(=C(F)CO)C1
inactive: USP19 -0.052 | USP24 0.183 | USP25 0.0707 | USP28 -0.149
